# Laboratory results taken from PubChem BioAssay AID1117319 (Southern Research Institute, 2015).
# Several values for one entry are separate records, joined by “and”; a condition that tells them apart may be missing. Equal entries are not always repeated. The whole screen tested about 260,000 compounds, of which about 1,500 (0.58%) were called active. Not shown: some 5% with an inconclusive outcome. These entries were drawn from the full list. Potency and affinity values are given separately. Unmarked numbers belong to inactive results.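 The calls were made as follows: active = inhibition above a set limit at one or more doses, reproduced on every date tested; inconclusive = results disagree between test dates, or hit never tested in dose response; inactive = the rest.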
# Target: Virion infectivity factor (Human immunodeficiency virus type 1 group M subtype B (isolate BH10)) + Virion infectivity factor (Human immunodeficiency virus type 1 group M subtype B (isolate BRU/LAI)) + Virion infectivity factor (Human immunodeficiency virus type 1 group M subtype B (isolate PCV12)) + Virion infectivity factor (Human immunodeficiency virus type 1 group M subtype B (isolate HXB2)) + DNA dC->dU-editing enzyme APOBEC-3G (Homo sapiens) (UniProt P69720+P69721+P69722+P69723+Q9HC16)
# Assay: HIV-1 Vif–A3G interaction blockers – biochemical, TR-FRET, GST-Vif 1-94, biotin-A3G peptide, dose response retest, primary screen (AID 1117319);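 also: Vif residues 1-94 fused to GST binding biotinylated APOBEC3G peptide 110-148; 0% = full assay without inhibitor and 100% = GST in place of GST-Vif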
# Conditions: TR-FRET GST-Vif / biotin-A3G peptide binding; active compounds read high
row,SMILES,inhibition
1,Cn1c2ccccc2c2c(=O)oc3ccccc3c21,-5.39%
2,CC(=O)n1c2ccccc2c2c1c1ccccc1n2C,-6.7%
3,CCOc1ccccc1NC(=O)Nc1cccc(S(N)(=O)=O)c1,1.28%
4,O=C(/C=C/c1ccccc1)c1ccc2c(c1)OCO2,-5.81%
5,Cc1sc2c(c1C)c(=O)n(-c1ccc(F)cc1)c(=O)n2CC(=O)NCc1ccco1,-4.06%
6,CCOc1ccc(-n2c(=O)c3c4c(sc3n(CC(=O)NCc3ccco3)c2=O)CCC4)cc1,-4.88%
7,CCOC(=O)N1C/C(=C\c2ccccc2)C(=O)/C(=C/c2ccccc2)C1,1.34%
8,C=CC(=O)N1C/C(=C/c2ccccc2)C(=O)/C(=C\c2ccccc2)C1,6.41%
9,CC(C)CCNC(=O)C(=O)NCc1ccccc1,21.7%
10,COc1ccc(NC(=O)CCSc2ccc(F)cc2)cc1,29.9%
11,COc1ccc(NC(=O)COC(=O)CCSc2ccccc2)cc1,-0.53%
12,CC(=O)c1ccc(OCc2cc(C(=O)N3CCC[C@H]3CO)no2)cc1,1.22%
13,CCn1c(COc2ccc3c(c2)OCO3)nnc1SCC(=O)O,-4.1%
14,CCn1c(COc2ccc3c(c2)OCO3)nnc1SCC(=O)c1ccccc1,9%
15,O=C(/C=C/c1ccccc1Cl)Nc1ccccc1,-7.35%
16,COCCOc1ccc(C(F)(F)F)cc1N,16.5%
17,Nc1cc(OCC(F)(F)F)cc(OCC(F)(F)F)c1,2.81%
18,C=CCSc1nc2c(c(=O)[nH]c(=O)n2C)n1Cc1ccc(C)cc1,1.91%
19,CN1c2ccsc2/C(=N/Nc2ccc(F)cc2)CS1(=O)=O,12.5%
20,Cc1cc(NC(=O)CSc2nc3ccccc3c(=O)n2C2CCCC2)no1,3.03%
21,CN(C)c1ccc(NC(=O)CSc2nc3ccccc3c(=O)n2CC2CCCO2)cc1 (stereo unspecified),1.51%
22,CCOC(=O)N1CCN(C(=O)CN(CC)S(=O)(=O)c2cc(C)ccc2OC)CC1,-2.01%
23,CC(=O)Nc1ccc2c3c(ccc([N+](=O)[O-])c13)CC2,1.46%
24,O=[N+]([O-])c1ccccc1Nc1ccccc1[N+](=O)[O-],-5.54%

row,SMILES,inhibition
1,COc1ccc(CCC(=O)N2CCCSC2=Nc2ccc(C(C)=O)cc2)cc1,11.6%
2,O=C1Cc2cc(O)ccc2O1,-1.58%
3,O=C(O)c1cccc2c1-c1ccc(Cl)cc1C2,-7.17%
4,Cc1cc2c(OCC(O)CN3CCCC3)cccc2[nH]1 (stereo unspecified),2.52%
5,O=C(CCCc1cccs1)Nc1nc2c(s1)CCCC2,12.6%
6,CCOC(=O)c1ccc(NS(=O)(=O)c2ccc3c(c2)oc(=O)n3C)cc1,69.3%
7,CCOC(=O)c1ccc(NS(=O)(=O)c2ccc3[nH]c(=O)[nH]c3c2)cc1,5%
8,O=C(O)c1cc(OCc2ccccc2)cc(OCc2ccccc2)c1,1.18%
9,Cc1[nH]ccc(=O)c1OCc1ccccc1,6.47%
10,CCOc1cc(/C=C2/SC(=S)N(Cc3ccccc3)C2=O)ccc1O,6.48%
11,Cc1ccc(NC(=O)CSc2nnc(CNC(=O)c3ccco3)n2C)cc1C,-4.15%
12,O=C(COC(=O)C1CC2CCCC(C1)C2=O)NNC(=O)c1ccccc1Br (stereo unspecified),-2.58%
13,COC(=O)[C@]1(C)N[C@H](CN(C)S(=O)(=O)c2ccc(C(C)(C)C)cc2)[C@@H]2C(=O)N(C)C(=O)[C@@H]21,3.98%
14,O=C1/C(=C/c2ccccc2)SC(=S)N1C1CCS(=O)(=O)C1 (stereo unspecified),-6.69%
15,Cc1ccc(C(=O)N/C(=C/c2ccco2)C(=O)NC2CCS(=O)(=O)C2)cc1 (stereo unspecified),-1.97%
16,Cc1cc(C)n(/N=C/c2ccco2)c(=O)c1C#N,11.3%
17,Cc1ccc(/C=C2\SC(=S)N(C3CCS(=O)(=O)C3)C2=O)o1 (stereo unspecified),-0.73%
18,Cc1ccc(/C=C2\SC(=S)N(C3CCS(=O)(=O)C3)C2=O)cc1 (stereo unspecified),6.18%
19,O=C1/C(=C/c2cccs2)SC(=S)N1C1CCS(=O)(=O)C1 (stereo unspecified),0.42%
20,CC1c2ccccc2N(NC(=O)Cc2ccccc2)C1C (stereo unspecified),1.5%
21,CC(=O)c1ccc(N2CCN(C(=O)c3ccc(OCc4c(C)noc4C)cc3)CC2)cc1,-23.2%
22,CCn1c(SCC(=O)NNC(=O)Cc2ccccc2)nnc1-c1ccccc1,6.74%
23,CNc1ccc(OC)cc1-n1cnc(-c2ccc([N+](=O)[O-])cc2)c1,-2.92%
24,O=C(NCc1ccccn1)C(=O)NCc1ccccn1,5.11%

row,SMILES,inhibition
1,O=C(NCc1ccccn1)/C(=N/O)c1ccccc1,1.42%
2,Cn1nc(C(C)(C)C)cc1C(=O)NCc1ccc2c(c1)OCO2,5.42%
3,O=C(O)c1cccc(-n2cccc2/C=C2/NC(=O)N(c3ccc(Cl)cc3)C2=O)c1,-7.27%
4,O=C(O)c1ccc(COc2ccc3ccccc3c2/C=C2/NC(=O)N(c3ccccc3)C2=O)cc1,24.9%
5,N#C/C(=C/c1cccn1-c1cccc(C(=O)O)c1)c1ccc(F)cc1,0.42%
6,O=C(O)c1cc(-c2ccc(/C=C3\NC(=O)N(c4ccccc4)C3=O)o2)ccc1Cl,25.2%
7,O=C1N/C(=C/c2cccn2-c2ccccc2)C(=O)N1Cc1ccccc1F,0%
8,N#CC(C#N)=Cc1cccn1-c1ccc(S(N)(=O)=O)cc1,-2.79%
9,Cc1c(C(=O)O)cccc1-c1ccc(/C=C2/NC(=O)N(c3ccccc3)C2=O)o1,18.3%
10,O=C(O)c1ccc(COc2ccccc2/C=C2/NC(=O)N(c3cccc(Cl)c3)C2=O)cc1,32.2%
11,Cn1c(C(=O)NCc2cccs2)cc2oc3ccccc3c21,2.73%
12,O=C(NC1(C(F)(F)F)NC(=O)N(CC2CCCCC2)C1=O)c1ccco1 (stereo unspecified),9.27%
13,CCN(C(=O)c1cn(C)c(=O)c2ccccc12)c1ccccc1F,-11.6%
14,Cn1cc(CCNCc2cn[nH]c2-c2ccc(-c3ccccc3)cc2)cn1,-3.24%
15,CC(C)Cc1cc(C(=O)O)c2ccccc2n1,5.6%
16,CCn1c(Cc2ccccc2)nnc1SCC(=O)Nc1ccc(C)cc1,-8.39%
17,CCc1ccccc1NC(=O)Cc1cn(C)c2ccccc12,-13.9%
18,CC(C)c1ccc(NC(=O)Cc2cn(C)c3ccccc23)cc1,4.75%
19,Cc1ccc(N(C(=O)Cn2nnc(-c3ccc(C)o3)n2)C(C(=O)NC2CCCC2)c2ccco2)cc1 (stereo unspecified),1.99% and -5.57%
20,Cc1ccc(-c2nnn(CC(=O)N(c3ccccc3)C(C(=O)NC3CCCC3)c3ccco3)n2)o1 (stereo unspecified),-1.78% and -5.18%
21,COCCN(Cc1ccc(C)c(Br)c1)C(=O)Cn1cnc(S(=O)(=O)N2CCCC2)c1,27.4%
22,CN(C)C(CNC(=O)c1ccccc1C(F)(F)F)c1ccco1 (stereo unspecified),19%
23,CC(C)CCNC(=O)c1cccnc1Sc1ccccc1,-0.39%
24,Cc1ccc(C(C)C)cc1OCCCCN1CCCC1,-6.06%

row,SMILES,inhibition
1,Cc1ccc(S(=O)(=O)NC(=O)Nc2c(C)cccc2C)cc1,-2.09%
2,CCOC(=O)/C=C1\SCC(=O)N1CC(=O)NC(C)c1ccccc1 (stereo unspecified),-4.1%
3,CCOC(=O)/C=C1\SCC(=O)N1CC(=O)NC(C)C,0.13%
4,O=C(CSc1nc2ccccc2n1Cc1ccccc1)N/N=C/c1ccccc1C(=O)O,-4.24%
5,C=CCC[C@H](Cc1ccc(F)cc1)C(=O)OC[C@@H](C)NC(=O)[C@H](CC=C)CC(=O)N(CCO)Cc1ccccc1,0.83%
6,COc1ccc(OC)c(Nc2nc(C3CC3)nc3c2nnn3Cc2ccccc2)c1,-2.66%
7,COc1ccc(OC)c(-c2csc(NC(=O)c3ccc(OCC4CCCO4)cc3)n2)c1 (stereo unspecified),6.81%
8,C=CCNC(=O)C1COc2ccccc2O1 (stereo unspecified),-12.5%
9,O=C(NC(=S)N1CCCc2ccccc21)c1ccc(Br)cc1,-10.8%
10,O=C(NC(=S)N1CCCc2ccccc21)c1ccc(Cl)cc1,-35.9%
11,O=C(c1ccccc1)N1CCCc2ccccc21,16.3%
12,O=C(c1coc(=O)c(Br)c1)N1CCOCC1,24.5%
13,COc1ccccc1N1CCN(C(=O)c2coc(=O)c(Br)c2)CC1,27.6%
14,O=C(c1ccc(=O)[nH]c1)N1CCCc2ccccc21,0.97%
15,O=C(c1cccc(Br)c1)N1CCCc2ccccc21,4.68%
16,O=C(c1ccc(Br)cc1)N1CCCc2ccccc21,4.85%
17,CSC1=C(C#N)C(c2sccc2C)CC(=O)N1 (stereo unspecified),-3.4%
18,C[C@@H]1CCC[C@H](C)N1Cc1nc(Cc2ccccc2Cl)no1,-1.65%
19,Oc1cccc(/C=N/n2c(C3CCCCC3)n[nH]c2=S)c1,2.47%
20,CC(=O)c1c(C)[nH]c(C(=O)CSc2ccc(F)cc2)c1C,29.5%
21,CCOC(=O)N1CCN(C(=O)C2CCCCC2)CC1,-1.05%
22,CCOc1ccsc1C(=O)OC,5.88%
23,CC1(C)CC(=O)C(C=NCCO)=C(O)C1,-1.68%
24,O=C(CNC(=O)c1ccc(Cl)cc1)OCN1C(=O)c2ccccc2C1=O,-9.8%
